Laboratory results from PubChem BioAssay (NCATS).
Values joined by “and” are separate entries in the source; they are usually repeats but may differ in a detail not shown here. Equal entries are not always repeated. Results filed as inconclusive are left out. A structure can be active in one record and inactive in another. Active and inactive are the calls of the source. Unless noted, calls come from the whole dose curve; as a rule, active = well fitted curve in the direction sought with a large enough effect; inconclusive = small, poorly fitted or top-dose-only effect, or another doubt; inactive = no such curve, though single readings can be large; an effect the other way counts as inactive or inconclusive.

Columns and labels:
[1] = system: CASKI; test: Primary qHTS to identify gynecologic anti-cancer compounds using libraries of approved drugs and bioactive compounds (AID 1345084); details: Gynecologic cancer cell panel viability, ATPlite luminescence, 48 h; series mostly up to 57.5 µM; note: % is set by controls: 0 for no effect and ±100 for the full control effect; nearly all actives have a fitted effect of over 55% in size
Method in brief: (§1)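 Cells, 1,000 per well, plated 16 h, then exposed 48 h at 37 C to compounds. Viability by ATPlite luminescence after 15 min at room temperature.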

[2] = system: Es-2; test: as above; details: Gynecologic cancer cell panel viability, ATPlite luminescence, 48 h; series mostly up to 57.5 µM
Method in brief: as §1

[3] = system: HeLa; test: as above; details: Gynecologic cancer cell panel viability, ATPlite luminescence, 48 h; series mostly up to 57.5 µM
Method in brief: as §1

[4] = system: Hek293T; test: as above; details: Gynecologic cancer cell panel viability, ATPlite luminescence, 48 h, control line for the selectivity index; series mostly up to 57.5 µM
Method in brief: as §1

[5] = system: JEG-3; test: as above; details: Gynecologic cancer cell panel viability, ATPlite luminescence, 48 h; series mostly up to 57.5 µM
Method in brief: as §1

[6] = system: OV90; test: as above; details: Gynecologic cancer cell panel viability, ATPlite luminescence, 48 h; series mostly up to 57.5 µM
Method in brief: as §1

[7] = system: PA-1; test: as above; details: Gynecologic cancer cell panel viability, ATPlite luminescence, 48 h; series mostly up to 57.5 µM
Method in brief: as §1

[8] = system: SKOV3; test: as above; details: Gynecologic cancer cell panel viability, ATPlite luminescence, 48 h; series mostly up to 57.5 µM
Method in brief: as §1

[9] = system: Tov-21-G; test: as above; details: Gynecologic cancer cell panel viability, ATPlite luminescence, 48 h; series mostly up to 57.5 µM
Method in brief: as §1

[10] = system: Tov112D; test: as above; details: Gynecologic cancer cell panel viability, ATPlite luminescence, 48 h; series mostly up to 57.5 µM
Method in brief: as §1

[11] = Drug repurposing screens with cells derived from glioblastoma tumor samples (AID 1345199); details: GBM patient neurospheres viability, ATP luminescence, 48 h; note: nearly all actives have a fitted effect of over 40% in size; note: potency is the fitted concentration of half-maximal effect; for activity, negative = cell killing: % is set by controls: 0 for no effect and ±100 for the full control effect
Method in brief: (§2)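 Primary testing used CD133+ neurospheres from four GBM patients, seven concentrations, 48 h exposure and ATP-based viability; confirmation added three slower-growing patient lines.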

[12] = system: astro; test: as above; details: viability, ATP luminescence, 48 h; series mostly up to 45.9 µM
Method in brief: as §2

[13] = molecular target: Nuclear receptor subfamily 1 group I member 2 (Rattus norvegicus) (UniProt Q9R1A7); test: qHTS assay for small molecule activators of the rat pregnane X receptor (rPXR) signaling pathway (AID 651751; call rule not given here; note: 0% is about no effect); details: rPXR reporter cells, luciferase (One-Glo), 24 h
[14] = qHTS assay for small molecule activators of the human pregnane X receptor (PXR) signaling pathway (AID 720659; call rule not given here; note: 0% is about no effect)
[15] = at 45.9 µM (top of the series), tumour line B
[16] = at 45.9 µM (top of the series), tumour line D
[17] = at 46.1 µM (top of the series), tumour line C
[18] = at 46 µM (top of the series), tumour line A

Chain of Nuclear receptor subfamily 1 group I member 2 (Rattus norvegicus) (Q9R1A7 whole entry, looked up): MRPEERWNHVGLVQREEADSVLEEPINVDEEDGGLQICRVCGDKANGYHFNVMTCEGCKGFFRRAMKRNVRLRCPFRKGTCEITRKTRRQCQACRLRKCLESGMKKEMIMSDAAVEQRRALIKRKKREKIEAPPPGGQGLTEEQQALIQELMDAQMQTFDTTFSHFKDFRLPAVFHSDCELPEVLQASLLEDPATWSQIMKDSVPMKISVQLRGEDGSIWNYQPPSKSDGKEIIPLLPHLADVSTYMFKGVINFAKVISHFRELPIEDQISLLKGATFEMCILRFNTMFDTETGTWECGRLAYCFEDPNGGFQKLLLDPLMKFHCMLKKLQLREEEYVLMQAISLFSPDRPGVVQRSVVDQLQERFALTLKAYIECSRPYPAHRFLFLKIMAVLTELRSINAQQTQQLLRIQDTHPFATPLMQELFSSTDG

CC(=O)OCC(=O)[C@@]1(O)CC[C@H]2[C@@H]3CCC4=CC(=O)CC[C@]4(C)[C@H]3C(=O)C[C@@]21C
inactive: Potency [1] | Potency [2] | Potency [3] | Potency [4] | Potency [5] | Potency [6] | Potency [7] | Potency [8] | Potency [9] | Potency [10] | activity, negative = cell killing [11, 15] -22% | Potency [12]
active: Potency ([11]; tumour line A) 25.1 µM

Cc1ccc(C(C)C)cc2c(C)ccc1-2
inactive: Potency [1] | Potency [2] | Potency [3] | Potency [4] | Potency [5] | Potency [6] | Potency [7] | Potency [9] | Potency [10] | activity, negative = cell killing [11, 15] -9% | activity, negative = cell killing [11, 16] 5.15% | activity, negative = cell killing [11, 17] -3.49% | Potency [12]

N[C@H]1C(O)O[C@H](CO)[C@@H](O)[C@@H]1O (some centres undefined)
inactive: Potency [1] | Potency [2] | Potency [3] | Potency [4] | Potency [5] | Potency [6] | Potency [7] | Potency [8] | Potency [9] | Potency [10] | Potency [12]

COC(=O)[C@H]1[C@H]2C[C@@H]3c4[nH]c5cc(OC)ccc5c4CCN3C[C@H]2C[C@@H](OC(=O)COc2ccc(OC)cc2)[C@@H]1OC
inactive: Potency [1] | Potency [2] | Potency [3] | Potency [4] | Potency [5] | Potency [6] | Potency [7] | Potency [8] | Potency [9] | Potency [10] | activity, negative = cell killing [11, 15] -20.4% | Potency [12]
active: Potency ([11]; tumour line A) 11.2 µM

Cc1cc(C(C#N)c2ccc(Cl)cc2)c(Cl)cc1NC(=O)c1cc(I)cc(I)c1O (centres undefined)
inactive: Potency [1] | Potency [2] | Potency [3] | Potency [4] | Potency [5] | Potency [6] | Potency [7] | Potency [8] | Potency [9] | Potency [10]
active: Potency [12] 3.98 µM

CN1CCC[C@@H]1Cc1c[nH]c2ccc(CCS(=O)(=O)c3ccccc3)cc12
inactive: Potency [1] | Potency [2] | Potency [3] | Potency [4] | Potency [5] | Potency [6] | Potency [7] | Potency [8] | Potency [9] | Potency [10] | activity, negative = cell killing [11, 15] -21.2% | Potency [12]
active: Potency ([11]; tumour line A) 14.1 µM

CN1CCCCC1CCN1c2ccccc2Sc2ccc(S(C)=O)cc21 (centres undefined)
inactive: Potency [1] | Potency [2] | Potency [3] | Potency [4] | Potency [5] | Potency [6] | Potency [7] | Potency [8] | Potency [9] | Potency [10] | activity, negative = cell killing [11, 15] -8.07% | activity, negative = cell killing [11, 17] -16.7% and 11.5% | Potency [12]

CCOC(CN1CCN(CC(C)C(=O)c2ccccc2)CC1)c1ccccc1 (centres undefined)
inactive: Potency [1] | Potency [2] | Potency [3] | Potency [4] | Potency [5] | Potency [6] | Potency [7] | Potency [8] | Potency [9] | Potency [10] | activity, negative = cell killing [11, 15] -10.2% | Potency [12]
active: Potency ([11]; tumour line A) 12.6 µM

C[C@H]1O[C@H](O[C@H]2[C@H](O)[C@@H](O)[C@@H](O[C@H]3[C@H](O)[C@@H](O)[C@H](O)O[C@@H]3CO)O[C@@H]2CO)[C@H](O)[C@@H](O)[C@@H]1N[C@H]1C=C(CO)[C@@H](O)[C@H](O)[C@H]1O
inactive: Potency [1] | Potency [2] | Potency [3] | Potency [4] | Potency [5] | Potency [6] | Potency [7] | Potency [9] | Potency [10] | activity, negative = cell killing [11, 15] -6.62% | activity, negative = cell killing [11, 16] 5.79% | activity, negative = cell killing [11, 17] -10.2% | Potency [12]

CC1(C)S[C@@H]2[C@H](NC(=O)Cc3ccccc3)C(=O)N2[C@H]1C(=O)O (tested in a mixture with another compound)
inactive: Potency [1] | Potency [2] | Potency [3] | Potency [4] | Potency [5] | Potency [6] | Potency [7] | Potency [8] | Potency [9] | Potency [10] | Potency [12]

C[C@H]1O[C@@H](n2cc(F)c(=O)[nH]c2=O)[C@H](O)[C@@H]1O
inactive: Potency [1] | Potency [2] | Potency [3] | Potency [4] | Potency [5] | Potency [6] | Potency [7] | Potency [8] | Potency [10] | activity, negative = cell killing [11, 15] -19.9% | activity, negative = cell killing [11, 16] -17.4% | activity, negative = cell killing [11, 18] -26.5% | activity, negative = cell killing [11, 17] 3.86% | Potency [12]

CCN(CC)CCSC(=O)C(c1ccccc1)c1ccccc1
inactive: Potency [1] | Potency [2] | Potency [3] | Potency [4] | Potency [5] | Potency [6] | Potency [7] | Potency [8] | Potency [9] | Potency [10] | activity, negative = cell killing [11, 15] -17.9% and -28.9% | Potency [12]

CC(O)CN(CCN(CC(C)O)CC(C)O)CC(C)O (centres undefined)
inactive: Potency [1] | Potency [2] | Potency [3] | Potency [4] | Potency [5] | Potency [6] | Potency [7] | Potency [8] | Potency [9] | Potency [10] | activity, negative = cell killing [11, 15] -16.3% | activity, negative = cell killing [11, 16] 3.18% | activity, negative = cell killing [11, 18] -27.7% | Potency [12] | max response [13] -2.51% | outcome [14]

CS(=O)(=O)c1ccc([C@@H](O)[C@@H](CF)NC(=O)C(Cl)Cl)cc1
inactive: Potency [1] | Potency [2] | Potency [3] | Potency [4] | Potency [5] | Potency [6] | Potency [7] | Potency [8] | Potency [10] | activity, negative = cell killing ([11]; at 20 µM (top of the series), tumour line C) -23.2% | activity, negative = cell killing ([11]; at 21.2 µM (top of the series), tumour line B) -19.6% | activity, negative = cell killing ([11]; at 21.2 µM (top of the series), tumour line D) -7.33% | Potency [12]
